About 79,000 compounds went through this panel and 15% of them were active in at least one assay; those are over-represented in the sample as a whole. The source made the active and inactive calls. Cut-off read from the data, not from the text of the source: active = growth inhibition above about 70%; inactive = the rest.
How the values were obtained:
[1] = NCI Yeast Anticancer Drug Screen. Data for the wt1 strain (AID 149);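 note: 0% = growth of vehicle-treated wt1 cultures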; conditions: S. cerevisiae wt1 strain (SPY 50644) growth inhibition, stronger effect = higher value
Outline: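 Readout: yeast growth inhibition, normalised to vehicle controls, in the wt1 strain exposed to test compounds.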

[2] = NCI Yeast Anticancer Drug Screen. Data for the rad50EPP+ strain (AID 151);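 note: 0% = growth of vehicle-treated control cultures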; conditions: S. cerevisiae rad50 mutant strain, stronger effect = higher value
Outline: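 Yeast strain carrying rad50 alteration (rad50EPP+) exposed to compounds; growth inhibition measured relative to vehicle-treated controls.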

[3] = NCI Yeast Anticancer Drug Screen. Data for the mgt1 strain (AID 153); conditions: S. cerevisiae mgt1 mutant growth inhibition, stronger effect = higher value
Outline: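 Yeast mgt1 strain (DNA repair/cell-cycle alteration panel) exposed to compounds; growth inhibition measured relative to vehicle-treated controls.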

[4] = NCI Yeast Anticancer Drug Screen. Data for the mec2-1 strain (AID 157); conditions: S. cerevisiae mec2-1 strain, stronger effect = higher value
Outline: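 mec2-1 yeast strain, carrying an alteration in DNA damage repair or cell cycle control, was exposed to compounds; growth inhibition was measured relative to vehicle-treated controls.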

[5] = NCI Yeast Anticancer Drug Screen. Data for the rad14 strain (AID 159);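 note: 0% = growth of vehicle-treated control cultures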; conditions: S. cerevisiae rad14 strain growth inhibition, stronger effect = higher value
Outline: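 Compound-treated yeast with a defined DNA-repair lesion; growth inhibition normalised to vehicle-treated cultures.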

[6] = NCI Yeast Anticancer Drug Screen. Data for the sgs1 mgt1 strain (AID 161);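 note: 0% = growth of cultures given vehicle only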; conditions: S. cerevisiae sgs1 mgt1 strain, stronger effect = higher value
Outline: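 Compounds are added to genetically altered yeast, and growth is compared with cultures given vehicle alone to give percent inhibition.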

[7] = NCI Yeast Anticancer Drug Screen. Data for the CLN2oe strain (AID 163);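 note: 0% = growth of vehicle-only control cultures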; conditions: S. cerevisiae CLN2oe strain, stronger effect = higher value
Outline: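 Yeast cells carrying a defined cell-cycle control alteration were exposed to test compounds. Growth inhibition was scored against vehicle-treated control cultures.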

[8] = NCI Yeast Anticancer Drug Screen. Data for the cln2 rad14 strain (AID 165);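 note: 0% = growth equal to vehicle treated cultures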; conditions: S. cerevisiae cln2 rad14 strain, stronger effect = higher value
Outline: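 Yeast carrying cln2 and rad14 alterations (cell cycle control and DNA damage repair) were exposed to compounds. Growth inhibition was measured against vehicle-treated controls.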

[9] = NCI Yeast Anticancer Drug Screen. Data for the bub3 strain (AID 167); conditions: S. cerevisiae bub3 mutant strain, stronger effect = higher value
Outline: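 Growth of a checkpoint-deficient yeast mutant is measured after compound exposure. Values represent inhibition relative to vehicle.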

[10] = NCI Yeast Anticancer Drug Screen. Data for the wt2 strain (AID 169);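 note: 0% = growth of vehicle-treated yeast cultures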; conditions: S. cerevisiae wt2 strain growth inhibition, stronger effect = higher value
Outline: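 Yeast cells were exposed to test compounds, and growth inhibition was measured relative to vehicle-treated controls.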

[11] = NCI Yeast Anticancer Drug Screen. Data for the mlh1 strain (AID 171);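 note: 0% = growth of vehicle-treated control cultures of the same strain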; conditions: S. cerevisiae mlh1 strain growth inhibition, stronger effect = higher value
Outline: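 Yeast carrying a defined genetic alteration in DNA damage repair or cell cycle control were exposed to test compounds. Growth inhibition was measured relative to vehicle-treated controls.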

[12] = NCI Yeast Anticancer Drug Screen. Data for the sgs1 strain (AID 173);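 note: 0% = growth of vehicle-only control cultures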; conditions: S. cerevisiae sgs1 mutant, stronger effect = higher value
Outline: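 Yeast mutant strains carrying defined defects in DNA damage repair or cell cycle control were exposed to test compounds. Growth inhibition was scored against vehicle-treated controls.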

[13] = NCI Yeast Anticancer Drug Screen. Data for the mlh1 rad18 strain (AID 175); conditions: S. cerevisiae mlh1 rad18 strain growth inhibition, stronger effect = higher value
Outline: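 Growth inhibition of the yeast strain was measured after compound exposure and expressed relative to vehicle-treated controls. The strain carries defined defects in DNA damage repair.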

[14] = NCI Yeast Anticancer Drug Screen. Data for the rad18 strain (AID 177); conditions: S. cerevisiae rad18 mutant growth inhibition, stronger effect = higher value
Outline: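 Yeast carrying a defined DNA damage repair alteration were exposed to compounds. Growth inhibition was expressed relative to vehicle-treated controls.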

[15] = at 5.0 µM (retest, dose inferred, filed as 0.5)
[16] = at 50.0 µM (retest, dose inferred, filed as 5.0)

Measured: growth inhibition

CC1(C)CC(=O)C(C(CC(c2ccccc2)c2cc3c(cc2O)OCO3)C2=C(O)CC(C)(C)CC2=O)=C(O)C1 (stereo not given)
inactive: [1]; at 1.2 µM -84% | [1]; at 3.7 µM -3% | [1]; at 11.0 µM 22% | [2]; at 1.2 µM -2% | [2]; at 3.7 µM -1% | [2]; at 11.0 µM 8% | [2]; at 33.0 µM 18% | [2]; at 100.0 µM 10% | [3]; at 1.2 µM -2% | [3]; at 3.7 µM 1% | [3]; at 11.0 µM 48% | [4]; at 1.2 µM -6% | [4]; at 3.7 µM -3% | [4]; [15] 1% | [4]; at 11.0 µM 43% | [5]; at 1.2 µM -1% | [5]; at 3.7 µM 1% | [5]; at 11.0 µM 22% | [5]; at 33.0 µM 68% | [6]; [15] 0% | [7]; at 1.2 µM -5% | [7]; at 3.7 µM -3% | [7]; at 11.0 µM 1% | [8]; [15] 21% | [9]; at 1.2 µM -3% | [9]; at 3.7 µM -9% | [9]; at 11.0 µM -6% | [9]; at 33.0 µM 63% | [10]; at 1.2 µM -4% | [10]; at 3.7 µM -5% | [10]; at 11.0 µM 21% | [11]; at 1.2 µM -2% | [11]; at 3.7 µM -3% | [11]; at 11.0 µM 39% | [12]; at 1.2 µM -1% | [12]; at 3.7 µM 10% | [12]; at 11.0 µM 62% | [13]; [15] 3% | [14]; at 1.2 µM -2% | [14]; at 3.7 µM 5% | [14]; at 11.0 µM 28%
active: [1]; at 33.0 µM 75% | [1]; at 100.0 µM 85% | [3]; at 33.0 µM 86% | [3]; at 100.0 µM 88% | [4]; at 33.0 µM 84% | [4]; [16] 97% | [4]; at 50.0 µM 93.5% | [4]; at 100.0 µM 87% | [5]; at 100.0 µM 78% | [6]; [16] 96% | [6]; at 50.0 µM 96.8% | [7]; at 33.0 µM 76% | [7]; at 100.0 µM 87% | [8]; [16] 98% | [8]; at 50.0 µM 95% | [9]; [15] 74% | [9]; [16] 99% | [9]; at 50.0 µM 96% | [9]; at 100.0 µM 82% | [10]; at 33.0 µM 88% | [10]; at 100.0 µM 88% | [11]; at 33.0 µM 82% | [11]; at 100.0 µM 87% | [12]; at 33.0 µM 87% | [12]; at 100.0 µM 87% | [13]; [16] 97% | [13]; at 50.0 µM 95.6% | [14]; at 33.0 µM 82% | [14]; at 100.0 µM 82%

From PubChem BioAssay (NCI)
